Source: PubChem (The Scripps Research Institute Molecular Screening Center)
Compounds with a hit are over-represented: about 0.9% of the library has one in this group of screens.
PPARg SRC3 recr – PPARgamma-driven SRC-3 recruitment agonism. AID 731. biochemical PPARgamma/SRC-3 coactivator recruitment assay. hit rate 0.26% among 200,000. activation, % at 8 µM; in the data active means activation above about 23%
Target sequence (P37231 whole entry, looked up): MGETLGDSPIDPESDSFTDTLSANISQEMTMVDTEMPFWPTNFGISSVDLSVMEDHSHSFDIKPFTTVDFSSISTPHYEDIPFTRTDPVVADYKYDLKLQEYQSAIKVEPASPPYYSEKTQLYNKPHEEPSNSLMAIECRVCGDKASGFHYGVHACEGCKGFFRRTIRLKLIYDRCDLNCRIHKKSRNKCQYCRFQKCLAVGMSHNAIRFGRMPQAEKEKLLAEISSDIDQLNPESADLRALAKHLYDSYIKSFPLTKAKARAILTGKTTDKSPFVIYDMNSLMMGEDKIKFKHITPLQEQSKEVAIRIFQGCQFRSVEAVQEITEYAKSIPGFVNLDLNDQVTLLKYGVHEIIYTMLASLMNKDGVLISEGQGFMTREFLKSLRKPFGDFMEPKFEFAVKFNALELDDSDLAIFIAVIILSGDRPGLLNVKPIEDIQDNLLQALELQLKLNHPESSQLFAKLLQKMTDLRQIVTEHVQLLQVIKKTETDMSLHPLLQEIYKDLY
PPARg SRC-1 ag – agonists of human PPARgamma SRC-1 coactivator recruitment; P37231; PPARgamma-SRC-1 coactivator recruitment biochemical assay; activation, % at 8 µM; hit rate 0.41% among 200,000; in the data active means activation above about 19%
SRC3 TRFRET art – counter-screen for PPARgamma SRC-3 recruitment agonists: TR-FRET artefact. PPARgamma/SRC-3 format; hits give high values. TR-FRET ratio at 8 µM. hit rate 0.39% among 99,000
PPARg SRC2 recr – promotes SRC-2 coactivator recruitment by human PPARgamma; P37231; PPARgamma LBD-SRC-2 recruitment, biochemical; activation, % at 8 µM; hit rate 0.34% among 200,000; AID 1032; in the data active means activation above about 22%
TR-FRET SRC-2 ct – TR-FRET artefact, counter-screen to PPARgamma/SRC-2 agonist assay; hit rate 0.4% among 200,000; hits give high values; TR-FRET ratio at 8 µM
SRC1 TRFRET art – counter-screen for PPARgamma SRC-1 recruitment agonists: TR-FRET artefact | TR-FRET detection artefact counter-screen, emission ratio; hits give high values | TR-FRET ratio at 8 µM | hit rate 0.34% among 99,000; in the data active means TR-FRET ratio above about 2300
Of the large screens only hits and unclear results are named; the others gave an inactive call. Unless noted, no stated cut-off is given here; in the data, active means TR-FRET ratio above about 2000; inactive means the rest.

CC(C)NC(=O)NC(=O)COC(=O)c1ccccc1F	none
CCOC(=O)c1ccc(NC(=O)CCc2nc(-c3ccc(Cl)cc3)no2)cc1	none (no result: SRC3 TRFRET art, SRC1 TRFRET art)
O=C(Cn1c(=S)[nH]c2ncccc2c1=O)NCCc1ccccc1	SRC1 TRFRET art 2328
Cc1ccc(S(=O)(=O)N2CCCCC2)cc1NC(=O)CSc1ncnc2ccccc12	none
Cc1ccc(C(=O)Nc2ccc(Oc3ccc(C(=O)O)c(C(=O)O)c3)cc2)cc1C	PPARg SRC2 recr 22.5 (no result: SRC3 TRFRET art, SRC1 TRFRET art)
CSc1cc(-c2ccc(Cl)cc2)n(Cc2ccccc2)c(=O)c1C#N	PPARg SRC3 recr 43 (no result: SRC3 TRFRET art, SRC1 TRFRET art)
Cc1nc(SCC(=O)Nc2ccc(F)cc2)c(C#N)c(C)c1CC(=O)c1ccc(Br)cc1	PPARg SRC-1 ag 22 (no result: SRC3 TRFRET art, SRC1 TRFRET art)
O=C(OCn1ncc(Br)c(Br)c1=O)c1ccccc1Cl	none (no result: SRC3 TRFRET art, SRC1 TRFRET art)
Cc1ccc(OCC(=O)c2ccc(Cl)s2)c([N+](=O)[O-])n1	none
CN(C)S(=O)(=O)c1cccc(NC(=O)COC(=O)c2cc(-c3cccc(Br)c3)nc3ccccc23)c1	PPARg SRC3 recr 25.5, SRC3 TRFRET art 3725, TR-FRET SRC-2 ct 2575, SRC1 TRFRET art 2585
Cc1ccc2nc(SCC(=O)NCc3ccco3)c(C#N)cc2c1	TR-FRET SRC-2 ct 2312 (no result: SRC3 TRFRET art, SRC1 TRFRET art)
Cc1ccc(S(=O)(=O)NC(=O)COc2ccccc2)cc1	PPARg SRC-1 ag 21
Cc1ccccc1C(=O)N1CCc2cc(-c3nc(NC(=O)Cc4ccc5c(c4)OCO5)sc3C)ccc21	SRC3 TRFRET art 2401, TR-FRET SRC-2 ct 2157
Cc1ccc(NC(=O)CSc2nnc(CNC(=O)c3cccs3)o2)c(C)c1	none
Cn1c(=O)c(Oc2cc(Cl)cc(Cl)c2)nc2ccccc21	PPARg SRC-1 ag 29 (no result: SRC3 TRFRET art, SRC1 TRFRET art)
Cc1ccc(-c2cc(-c3n[nH]c(=S)o3)c3ccccc3n2)cc1	none
Oc1c(Br)cc(Br)cc1C=NCc1ccc(F)cc1	PPARg SRC-1 ag 20.7
COc1ccc(C2CC(c3ccccc3)=NN2C(=S)Nc2ccccc2)cc1 (configuration not stated)	SRC3 TRFRET art 2233, TR-FRET SRC-2 ct 2014
COc1cc(OC)cc(C(=O)NNC(=O)CCc2ccccc2)c1	none
CCN(CC)C(=O)Cn1c(=O)n(-c2ccccc2)c(=O)c2c3c(sc21)CCC3	PPARg SRC2 recr 22, TR-FRET SRC-2 ct 2144 (no result: SRC3 TRFRET art, SRC1 TRFRET art)
CCOC(=O)c1ccc(NC2=CC(=O)CC(c3ccco3)C2)cc1 (configuration not stated)	TR-FRET SRC-2 ct 2006
CCCCc1ccc(-n2nnnc2SCC(=O)Nc2cc(OC)c([N+](=O)[O-])cc2C)cc1	none
O=C(NCc1cccc(F)c1)c1ccc(N2C(=O)Cn3c(cc4sccc43)C2=O)cc1	SRC3 TRFRET art 2155
O=C(Nc1nc(-c2ccc(S(=O)(=O)N3CCOCC3)cc2)cs1)c1ccccc1	TR-FRET SRC-2 ct 2397 (no result: SRC3 TRFRET art, SRC1 TRFRET art)
Cc1cc(=O)oc2ccc(OC(=O)CC(C)C)cc12	none
COc1cc(NC(=O)COC(C)=O)c(C)cc1[N+](=O)[O-]	none
CCc1cc2ccc(OC)cc2nc1SCC(=O)NNC(=O)c1ccco1	TR-FRET SRC-2 ct 2005
CC(C)OCCCNC(=O)c1ccc2c(c1)ncn2C1CCCC1	none
O=S(=O)(c1ccccc1)c1cnn2c(C(F)(F)F)cc(-c3ccc(F)cc3)nc12	PPARg SRC-1 ag 21 (no result: SRC3 TRFRET art, SRC1 TRFRET art)
Cc1ccc2c(ccc(=S)n2C)c1	SRC3 TRFRET art 2121
COc1ccc(C2CC(c3ccccc3)=NN2C(=O)COC(=O)c2ccc(Cl)nc2)cc1 (configuration not stated)	none
Cc1cs/c(=N/C(=S)Nc2ccccc2)n1C	none
Cc1ccc(NCC(=O)N/N=C/c2c[nH]c3ccccc23)cc1	none
Cc1ccc(CN2CCN(C3CCCC3)C(CCO)C2)s1 (configuration not stated)	none
CC(C)CN(C(=O)c1nn(C)c(=O)c2ccccc12)c1nc2ccccc2s1	none (no result: SRC3 TRFRET art, SRC1 TRFRET art)
O=C(CSc1nnc2c3ccccc3c3ccccc3c2n1)Nc1ccccc1F	none (no result: SRC3 TRFRET art, SRC1 TRFRET art)
CN(C)S(=O)(=O)c1ccc(N2CCCC2)c(C(=O)Nc2nc3c(ccc4ccccc43)s2)c1	SRC3 TRFRET art 2179, TR-FRET SRC-2 ct 2069
CN1/C(=C\C(=O)CSc2nnc(NCc3ccccc3)s2)C(C)(C)c2ccccc21	SRC3 TRFRET art 2062
COc1ccc(Oc2nc3ccccc3n(C)c2=O)cc1	none (no result: SRC3 TRFRET art, SRC1 TRFRET art)
Cc1ccc2nc(-c3ccc(SCC(=O)N4CCc5ccccc54)nc3)[nH]c2c1	SRC3 TRFRET art 2738
Cn1c(-c2ccco2)n[nH]c1=S	none
Cc1ccc(OCCn2cc(C(=S)N3CCCC3)c3ccccc32)cc1C	TR-FRET SRC-2 ct 2180 (no result: SRC3 TRFRET art, SRC1 TRFRET art)
O=S(=O)(c1ccc(N2CCN(S(=O)(=O)c3ccc4c(c3)OCCO4)CC2)nc1)N1CCCC1	PPARg SRC3 recr 34, TR-FRET SRC-2 ct 2273 (no result: SRC3 TRFRET art, SRC1 TRFRET art)
COc1cccc(OC)c1-c1nn2c(-c3cc(-c4ccccc4)n[nH]3)nnc2s1	PPARg SRC-1 ag 20 (no result: SRC3 TRFRET art, SRC1 TRFRET art)
CS(=O)(=O)Nc1ccc(C(=O)Nc2ccc(S(=O)(=O)N3CCCC3)cc2)cc1	TR-FRET SRC-2 ct 1992
Oc1c(Br)cc(Br)cc1C=NCc1ccccc1	none
CCn1c(SCC(=O)Nc2ccc(Cl)cc2)nc2nc3c(cc2c1=O)CCCC3	PPARg SRC2 recr 68, TR-FRET SRC-2 ct 2837
Cc1cc(N2CCC(C(=O)NC3CC3)CC2)nc(-c2ccccc2)n1	none (no result: SRC3 TRFRET art, SRC1 TRFRET art)
CCO[C@@H]1OC(C(=O)N2CCCCCCC2)=C[C@H](c2ccc3c(c2)OCO3)[C@H]1CCCO	none
Fc1ccc2nc(Nc3nc4cc5c(cc4s3)OCCO5)sc2c1	SRC3 TRFRET art 2582, TR-FRET SRC-2 ct 2038
CCc1ccc(OCC(=O)NNC(=O)CSc2ncnc3sc(C)c(C)c23)cc1	PPARg SRC-1 ag 54 (no result: SRC3 TRFRET art, SRC1 TRFRET art)
O=C(CSc1nc2nc3c(cc2c(=O)n1-c1ccccc1)CCCC3)Nc1cccc2ccccc12	SRC3 TRFRET art 2727, TR-FRET SRC-2 ct 2372, SRC1 TRFRET art 2437
O=C(CNC(=O)C1COc2ccccc2O1)N/N=C/c1ccc(O)cc1O (configuration not stated)	none
O=Cc1sc(N2CCOCC2)nc1-c1ccccc1	SRC3 TRFRET art 2197
O=C(Nc1nc(-c2ccco2)c(-c2ccco2)s1)C1CCC1	SRC1 TRFRET art 2403
N#Cc1cc2ccccc2nc1SCc1cccnc1	none
